High-throughput results deposited in PubChem BioAssay by National Center for Advancing Translational Sciences (NCATS).
Nrf2 ARE act: qHTS of Nrf2 Activators. AREc32 ARE-luciferase reporter (MCF7-derived line), luminescence, 24 h. Potency, µM (series often up to 46.1 µM), usual class: activators. actives 0.31% (n = 410,000). AID 624171, 2012; note: nearly all actives have a fitted effect of over 65% in size
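ARE activation measured as luciferase luminescence (Steady-Glo, 30 min RT) in AREc32_Fluc cells after 24 hr compound exposure at 37 deg C, 5% CO2; cells seeded overnight at 1000/well in OPTI-MEM, 5% FBS.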
Nrf2 block: Nrf2 qHTS screen for inhibitors | A549 ARE-Fluc reporter, luciferase luminescence, 18-24 h | Potency, µM (doses to about 46 µM), usual class: inhibitors | actives 2.1% (n = 360,000); note: nearly all actives have a fitted effect of over 60% in size
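In this cell-based qHTS, ARE-driven firefly luciferase in A549 cells reports Nrf2 activity; the luminescent signal after BugLite lysis is the measured value, with a prior CellTiter-Fluor read for cell health.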
A549 viability: Nrf2 qHTS screen for inhibitors: counterscreen for cytotoxicity; A549 ARE-Fluc cells, CellTiter-Fluor viability, 18-24 h; Potency, µM (doses to about 46 µM), hits mostly inhibitors; actives 0.16% (n = 390,000); AID 504648, 2011
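A549 ARE-Fluc cells in 5% FBS OPTI-MEM, 5000 cells/well, rested 2 h then exposed to compounds in concentration-response for 18-24 h at 37 °C. Viability by CellTiter-Fluor fluorescence (Ex 405/Em 525) after 30 min; luciferase luminescence (BugLite, 15 min, RT) read afterwards.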
TGFb inhibitor: qHTS for Inhibitors of TGF-b. Potency, µM (highest dose often 46.1 µM), actives largely listed as inhibitors. actives 1.2% (n = 410,000). AID 588855, 2011. HepG2 CAGA-GFP TGF-b/SMAD3 reporter, GFP fluorescence, 18 h; TGF-beta stimulated, 500 pg/mL final; note: nearly all actives have a fitted effect of over 65% in size
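Inhibition was scored as loss of TGF-beta-induced (500 pg/mL final, 18 hours, 37 degrees C) GFP in HEPG2 cells carrying a CAGA-GFP reporter, in DMEM with 1% FBS. Well GFP was summed per cell; Activity was normalised to unstimulated and stimulated DMSO wells, then concentration-response fitting.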
HepG2 tox: qHTS for Inhibitors of TGF-b: Cytotox Counterscreen; AID 588856, 2011; HepG2 CAGA-GFP viability, ATP luminescence, 18 h; actives 0.76% (n = 410,000); Potency, µM (series often up to 46.1 µM), most hits filed as cytotoxic
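CellTiter-Glo luminescence gave cytotoxicity after 18 hours at 37 degrees C. The cells were HepG2 CAGA-GFP in 1% FBS DMEM, stimulated with 500 pg/mL TGF-beta after compound addition. %Activity was normalised to no-cell wells (complete cell-killing) and DMSO (no toxicity), and curves were fitted and classified.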
Hits are given with their value; ! = a repeat was not active; [ ] = another dose, or the depositor's remark. In the library only some 3.6% were active in any assay of this set; here they are far more common. Calls come from the whole dose curve; as a rule, active = well fitted curve in the direction sought with a large enough effect; inconclusive = small, poorly fitted or top-dose-only effect, or another doubt; inactive = no such curve, though single readings can be large; an effect the other way counts as inactive or inconclusive.

What do the screens show for `Cn1c(=O)c(-c2ccccc2N)nc2ccccc21`?
Nrf2 ARE act: inactive; Nrf2 block: inconclusive; A549 viability: inactive; TGFb inhibitor: inactive; HepG2 tox: inactive

How did COc1nc(C#N)nc(N2CCCC2)n1 do in these assays?
Nrf2 block: inconclusive; A549 viability: inactive; TGFb inhibitor: inactive; HepG2 tox: inactive

Results for COc1ccc(C(CNC(=O)c2cccc(S(=O)(=O)N3CCCc4ccccc43)c2)N(C)C)cc1 (centres undefined) ?
Nrf2 ARE act: inactive; Nrf2 block: inactive; A549 viability: inactive; TGFb inhibitor: inconclusive; HepG2 tox: inactive

How did CCCCCCCCCCOC(=O)Cn1c(COc2ccccc2)[n+](C)c2ccccc21 do in these assays?
Nrf2 ARE act: inactive; Nrf2 block: inconclusive; A549 viability: inactive; TGFb inhibitor: 11.2µM; HepG2 tox: inactive

Results for CC(=O)OCC(=O)[C@H]1CC[C@H]2[C@@H]3CCC4=CC(=O)CC[C@]4(C)[C@H]3CC[C@]12C ?
Nrf2 ARE act: inactive; Nrf2 block: inactive; A549 viability: inactive; TGFb inhibitor: inactive; HepG2 tox: inactive

Results for COc1cc(/C=N/NC(=O)c2cc(-c3ccccc3)sc2N)cc(OC)c1OC ?
Nrf2 ARE act: inactive; Nrf2 block: 16µM; A549 viability: inactive; TGFb inhibitor: inactive; HepG2 tox: inactive

Results for CCOC(=O)/C(=C\c1ccc(Cl)cc1)c1nc2sc(C)c(C)c2c(=O)[nH]1 ?
Nrf2 ARE act: inconclusive; Nrf2 block: 18µM; A549 viability: inconclusive; TGFb inhibitor: inconclusive; HepG2 tox: 8.9µM

Results for COc1ccc(SC[C@H](C)CN2CC[C@H](C(C)(C)C)CCC2=O)cc1 ?
Nrf2 ARE act: inactive; Nrf2 block: inactive; A549 viability: inactive; TGFb inhibitor: inconclusive; HepG2 tox: 20µM!

Results for On1c(-c2ccccc2)nc2ncccc21 ?
Nrf2 ARE act: inactive; Nrf2 block: inactive; A549 viability: inactive; TGFb inhibitor: inactive; HepG2 tox: inactive

How did CCN(CC)CCCC1(CN)OCCc2ccccc21 (centres undefined) do in these assays?
Nrf2 ARE act: inactive; Nrf2 block: inactive; A549 viability: inconclusive; TGFb inhibitor: inactive; HepG2 tox: inactive

Results for Cc1ccc(C)c2[nH]c(=O)c(CCNC(=O)c3ccc4c(c3)OCO4)cc12 ?
Nrf2 ARE act: inactive; Nrf2 block: inconclusive; A549 viability: inactive; TGFb inhibitor: inactive; HepG2 tox: inactive

What do the screens show for `N#Cc1ccc(NC(=O)Nc2ccc(Cl)cc2)cc1`?
Nrf2 ARE act: inactive; Nrf2 block: 18.4µM; A549 viability: inconclusive; TGFb inhibitor: inconclusive; HepG2 tox: inactive

What do the screens show for `CCOc1ccc(C(=O)N2CCC(c3nc(-c4ccc(S(=O)(=O)N5CCCC5)cc4)no3)CC2)cc1`?
Nrf2 ARE act: inactive; Nrf2 block: 13µM; A549 viability: inactive; TGFb inhibitor: inactive; HepG2 tox: inactive

How did CC(C)c1ccc(/C=N\NC(=O)c2ccc(Cn3cccn3)o2)cc1 do in these assays?
Nrf2 ARE act: inactive; Nrf2 block: inactive; A549 viability: inactive; TGFb inhibitor: inactive; HepG2 tox: inactive

What do the screens show for `COc1ccc(-c2noc(CCCC(=O)NCCc3ccccc3)n2)cc1OC`?
Nrf2 ARE act: inactive; Nrf2 block: 23.1µM; A549 viability: inactive; TGFb inhibitor: inactive; HepG2 tox: inactive

What do the screens show for `COc1ccc2nc(-c3ccc(N(C)C)cc3)sc2c1`?
Nrf2 block: 0.326µM; A549 viability: inconclusive

What do the screens show for `Cc1nn(-c2ccccc2)c2nc(=O)n(-c3ccccc3)cc12`?
Nrf2 ARE act: inactive; Nrf2 block: inactive; A549 viability: inactive; TGFb inhibitor: inactive; HepG2 tox: inactive

Results for COc1ccc(-n2c(-c3cccc(OC)c3)nc(=S)c3c2CCCC3)cc1 ?
Nrf2 ARE act: inactive; Nrf2 block: 25.9µM; A549 viability: inactive; TGFb inhibitor: inactive; HepG2 tox: inactive

How did Cc1ccc(N(C)C(=O)N2CCN(S(=O)(=O)c3ccc4ccccc4c3)CC2)cc1 do in these assays?
Nrf2 ARE act: inactive; Nrf2 block: 18.4µM; A549 viability: inactive; TGFb inhibitor: inactive; HepG2 tox: inactive

Results for CNc1ccc(Br)cc(C(=O)/C=C/c2ccc(OC)cc2)c1=O ?
Nrf2 ARE act: inconclusive; Nrf2 block: inactive; A549 viability: inactive; TGFb inhibitor: inactive; HepG2 tox: inactive

How did Cc1ccc(OC(C)C(=O)Nc2ccc(F)cc2)c([N+](=O)[O-])n1 (centres undefined) do in these assays?
Nrf2 ARE act: inactive; Nrf2 block: inactive; A549 viability: inactive; TGFb inhibitor: inactive; HepG2 tox: inactive

Results for Cc1ccc(-c2nn3c(C)nnc3s2)cc1NC(=O)c1ccc(Br)o1 ?
Nrf2 ARE act: inactive; Nrf2 block: inconclusive; A549 viability: inactive; TGFb inhibitor: inactive; HepG2 tox: inactive

How did O=C/C(=C\Nc1ccccn1)c1nc2cc(Cl)ccc2o1 do in these assays?
Nrf2 ARE act: inactive; Nrf2 block: inactive; A549 viability: inactive; TGFb inhibitor: inactive; HepG2 tox: inactive

What do the screens show for `O=C(Nc1ccccc1C(=O)NC(Cc1ccccc1)C(=O)NC1CCCCCC1)c1ccccc1` (centres undefined)?
Nrf2 ARE act: inactive; Nrf2 block: inactive; A549 viability: inactive; TGFb inhibitor: inactive; HepG2 tox: inactive

What do the screens show for `COc1ccc(OC)c(-c2csc(NC(=O)Cc3ccccc3)n2)c1`?
Nrf2 ARE act: inactive; Nrf2 block: 18µM; A549 viability: inactive; TGFb inhibitor: inconclusive; HepG2 tox: inactive

Results for C=CC(=O)Nc1cccc(CN2C(=O)N(c3cc(OC)cc(OC)c3)Cc3cnc(NCCCCN(CC)CC)nc32)c1 ?
Nrf2 ARE act: inactive; Nrf2 block: inactive; A549 viability: 6.51µM; TGFb inhibitor: inactive; HepG2 tox: inactive

What do the screens show for `COc1ccc(NC(=O)CCS(=O)(=O)c2nc(-c3ccc4c(c3)OCO4)cc(C(F)(F)F)n2)cc1`?
Nrf2 ARE act: inactive; Nrf2 block: inactive[9.27 µM]; A549 viability: inactive; TGFb inhibitor: inconclusive; HepG2 tox: 11.2µM

Results for CCSc1nn(CC(=O)Nc2ccc(C(=O)OC)cc2)c(N)c1S(=O)(=O)c1ccc(C)cc1 ?
Nrf2 ARE act: inactive; Nrf2 block: 23.1µM; A549 viability: inactive; TGFb inhibitor: inconclusive; HepG2 tox: inactive

Results for CCCC1O[C@@H]2CC3C4CCC5=CC(=O)C=C[C@]5(C)C4C(OC(C)=O)C[C@]3(C)[C@]2(C(=O)COC(C)=O)O1 (some centres undefined) ?
Nrf2 ARE act: inactive; Nrf2 block: inactive; A549 viability: inactive; TGFb inhibitor: inactive; HepG2 tox: inactive

What do the screens show for `CCCCCc1cc(=O)oc2c(C(CCN(CC)CC)c3cc(OC)c(OC)c(OC)c3)c(OC)cc(OC)c12` (centres undefined)?
Nrf2 ARE act: inactive; Nrf2 block: inactive; A549 viability: inactive; TGFb inhibitor: inconclusive; HepG2 tox: 17.8µM
